Data: PubChem BioAssay AID1159580 (chemical genetic matrix, 2015)
About 2,000 (36%) of roughly 5,500 compounds were called active. Another 18% or so got no clear call; they are omitted. Rule as the data show it: active = normalized growth mostly below about 0.91 (no sharp cut-off); inconclusive = no clear call, values can overlap the other calls; inactive = mostly above about 0.92. This is one part of the list.

Assay: chemical genetic growth profiling, strain panel (AID 1159580);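 also: tested at 20 µM; growth read once vehicle control cultures reached saturation at 30 °C; 1 = growth at the plate median or of vehicle wells; lower values mean less growth of the strain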
Conditions: growth OD

Measured: normalized growth

CC(=O)OC1CC(O)C(C)(C)C2CC(=O)C3(C)C(CCC4(C)C(c5ccoc5)OC(=O)C5OC543)C12C (stereo not given)
inactive: S. cerevisiae deletion strains, locus YAL013W, strain DEP1, active compounds read low 0.996 | S. cerevisiae deletion strains, locus YBR021W, strain FUR4, active compounds read low 0.947 | S. cerevisiae deletion strains, locus YBR229C, strain ROT2, active compounds read low 0.994 | S. cerevisiae deletion strains, locus YCL029C, strain bik1, active compounds read low 0.987 | S. cerevisiae deletion strains, locus YDL035C, strain GPR1, active compounds read low 0.988 | S. cerevisiae deletion strains, locus YDL074C, strain BRE1, active compounds read low 0.945 | S. cerevisiae deletion strains, locus YDL101C, strain DUN1, active compounds read low 0.992 | S. cerevisiae deletion strains, locus YDL134C, strain PPH21, active compounds read low 1.02 | S. cerevisiae deletion strains, locus YDL185W, strain tfp1, active compounds read low 0.995 | S. cerevisiae deletion strains, locus YDL192W, strain arf1, active compounds read low 0.971 | S. cerevisiae deletion strains, locus YDR101C, strain arx1, active compounds read low 0.974 | S. cerevisiae deletion strains, locus YDR150W, strain NUM1, active compounds read low 1.01 | S. cerevisiae deletion strains, locus YDR162C, strain NBP2, active compounds read low 1.01 | S. cerevisiae deletion strains, locus YDR318W, strain mcm21, active compounds read low 1.01 | S. cerevisiae deletion strains, locus YDR388W, active compounds read low 0.998 | S. cerevisiae deletion strains, locus YDR502C, strain sam2, active compounds read low 0.991 | S. cerevisiae deletion strains, locus YEL061C, strain CIN8, active compounds read low 1 | S. cerevisiae deletion strains, locus YER110C, active compounds read low 0.985 | S. cerevisiae deletion strains, locus YER155C, strain BEM2, active compounds read low 0.992 | S. cerevisiae deletion strains, locus YER167W, strain BCK2, active compounds read low 0.996 | S. cerevisiae deletion strains, locus YGL078C, strain dbp3, active compounds read low 0.968 | S. cerevisiae deletion strains, locus YGL086W, strain mad1, active compounds read low 0.978 | S. cerevisiae deletion strains, locus YGL248W, strain PDE1, active compounds read low 1.01 | S. cerevisiae deletion strains, locus YGR135W, strain pre9, active compounds read low 1.02 | S. cerevisiae deletion strains, locus YGR229C, strain SMI1, active compounds read low 0.998 | S. cerevisiae deletion strains, locus YGR252W, strain gcn5, active compounds read low 1.04 | S. cerevisiae deletion strains, locus YHR030C, strain SLT2, active compounds read low 0.995 | S. cerevisiae deletion strains, locus YHR079C, strain IRE1 (second series), active compounds read low 0.988 | S. cerevisiae deletion strains, locus YHR094C, strain hxt1, active compounds read low 0.989 | S. cerevisiae deletion strains, locus YHR129C, strain ARP1, active compounds read low 0.99 | S. cerevisiae deletion strains, locus YHR200W, strain rpn10, active compounds read low 1.01 | S. cerevisiae deletion strains, locus YIL066C, strain RNR3, active compounds read low 1.01 | S. cerevisiae deletion strains, locus YIL073C, strain SPO22, active compounds read low 1.06 | S. cerevisiae deletion strains, locus YIL125W, strain kgd1, active compounds read low 0.997 | S. cerevisiae deletion strains, locus YIR030C, strain dcg1, active compounds read low 0.992 | S. cerevisiae deletion strains, locus YJL095W, strain BCK1, active compounds read low 1.03 | S. cerevisiae deletion strains, locus YJL134W, strain LCB3, active compounds read low 0.988 | S. cerevisiae deletion strains, locus YJL168C, strain set2, active compounds read low 0.995 | S. cerevisiae deletion strains, locus YJL187C, strain SWE1 (second series), active compounds read low 0.996 | S. cerevisiae deletion strains, locus YJR043C, strain POL32, active compounds read low 0.989 | S. cerevisiae deletion strains, locus YJR075W, strain HOC1, active compounds read low 1.01 | S. cerevisiae deletion strains, locus YKL009W, strain mrt4, active compounds read low 0.931 | S. cerevisiae deletion strains, locus YKL068W, active compounds read low 0.996 | S. cerevisiae deletion strains, locus YKL085W, strain MDH1 (second series), active compounds read low 0.999 | S. cerevisiae deletion strains, locus YKL085W, strain MDH1, active compounds read low 0.999 | S. cerevisiae deletion strains, locus YKR001C, strain vps1, active compounds read low 1 | S. cerevisiae deletion strains, locus YLR039C, strain RIC1, active compounds read low 0.995 | S. cerevisiae deletion strains, locus YLR058C, strain SHM2, active compounds read low 1 | S. cerevisiae deletion strains, locus YLR102C, strain apc9, active compounds read low 0.996 | S. cerevisiae deletion strains, locus YLR262C, strain YPT6, active compounds read low 1.02 | S. cerevisiae deletion strains, locus YLR268W, strain sec22, active compounds read low 0.96 | S. cerevisiae deletion strains, locus YLR330W, strain CHS5, active compounds read low 1.01 | S. cerevisiae deletion strains, locus YLR342W, strain FKS1 (second series), active compounds read low 1.01 | S. cerevisiae deletion strains, locus YLR371W, strain rom2, active compounds read low 0.99 | S. cerevisiae deletion strains, locus YLR418C, strain cdc73, active compounds read low 0.999 | S. cerevisiae deletion strains, locus YML016C, strain PPZ1, active compounds read low 0.985 | S. cerevisiae deletion strains, locus YML032C, strain rad52, active compounds read low 1.03 | S. cerevisiae deletion strains, locus YML124C, strain tub3, active compounds read low 1 | S. cerevisiae deletion strains, locus YMR078C, strain ctf18, active compounds read low 0.988 | S. cerevisiae deletion strains, locus YMR223W, strain ubp8, active compounds read low 1.01 | S. cerevisiae deletion strains, locus YMR307W, strain GAS1, active compounds read low 0.971 | S. cerevisiae deletion strains, locus YNL067W, strain RPL9B, active compounds read low 1.01 | S. cerevisiae deletion strains, locus YNL233W, strain BNI4, active compounds read low 0.987 | S. cerevisiae deletion strains, locus YNL250W, strain rad50, active compounds read low 0.989 | S. cerevisiae deletion strains, locus YNL271C, strain bni1, active compounds read low 0.983 | S. cerevisiae deletion strains, locus YNL298W, strain CLA4, active compounds read low 0.968 | S. cerevisiae deletion strains, locus YNL307C, strain MCK1, active compounds read low 0.98 | S. cerevisiae deletion strains, locus YNL322C, strain KRE1, active compounds read low 0.999 | S. cerevisiae deletion strains, locus YNR052C, strain pop2, active compounds read low 0.996 | S. cerevisiae deletion strains, locus YOL006C, strain TOP1, active compounds read low 0.972 | S. cerevisiae deletion strains, locus YOL012C, strain htz1 0.734 | S. cerevisiae deletion strains, locus YOL147C, strain pex11, active compounds read low 0.989 | S. cerevisiae deletion strains, locus YOR061W, strain CKA2, active compounds read low 0.991 | S. cerevisiae deletion strains, locus YOR069W, strain VPS5, active compounds read low 0.985 | S. cerevisiae deletion strains, locus YOR136W, strain idh2, active compounds read low 0.966 | S. cerevisiae deletion strains, locus YOR144C, strain elg1, active compounds read low 0.996 | S. cerevisiae deletion strains, locus YOR184W, strain ser1, active compounds read low 0.982 | S. cerevisiae deletion strains, locus YOR316C, strain cot1, active compounds read low 0.992 | S. cerevisiae deletion strains, locus YPL055C, strain LGE1, active compounds read low 0.999 | S. cerevisiae deletion strains, locus YPR119W, strain clb2, active compounds read low 0.992 | S. cerevisiae deletion strains, locus YPR141C, strain kar3, active compounds read low 0.987 | S. cerevisiae deletion strains, locus YPR163C, strain tif3, active compounds read low 1 | S. cerevisiae deletion strains, locus YPR167C, strain met16, active compounds read low 0.985 | S. cerevisiae deletion strains, strain wtn01, active compounds read low 0.958 | S. cerevisiae strains, strain wild type, active compounds read low 1
